The values below come from PubChem BioAssay (NCATS).

The test system of test [1] is Zika virus NS2B-NS3 protease (linked construct). Put plainly: Primary screen NINDS Rhodamine qHTS for Zika virus inhibitors (AID 1347160). Also: % is scaled to controls: 0 for no effect and ±100 for the full control effect; nearly all actives have a fitted effect of over 55% in size. The procedure, abridged: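 Rhodamine110-peptide cleavage (1.5 µM substrate) by 25 nM linked NS2B-NS3 enzyme at pH 8.0 (Tris, Tween 20), after 15 min RT preincubation with compounds; 15-min fluorescence change normalized to controls and Hill-fitted.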
In general terms: Quantitative high-throughput screening tests each substance at several concentrations.

Test [2] addresses Calcium and integrin-binding protein 1 (Homo sapiens) (UniProt Q99828). Put plainly: Primary qHTS for Identification of Calcium Integrin Binding Protein 1 (CIB1) Competitor (AID 1508620).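 Also: GST tagged CIB1 binding a fluorescein labelled alphaIIb integrin peptide tracer; top concentration of the series differs between compounds; % is scaled to controls: 0 for no effect and ±100 for the full control effect.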 The essentials:
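Fluorescence polarization competition: CIB1-GST (1 uM final) preincubated with compound 15 min at room temperature, then FITC-labeled alphaIIb peptide (100 nM final) added for another 15 min. Polarization read at Ex 480/Em 540.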

Test [3] can be described thus: Primary qHTS for inhibitors of nuclear receptor binding SET domain protein 2 (NSD2) in an isogenic RCH-ACV NSD2 p.E1099K mutant (9B) (AID 1645876). Also: nearly all actives have a fitted effect of over 70% in size. Also: potency is read from the fitted curve at half-maximal effect.
Test [4] deals with Glutathione peroxidase 1 (Homo sapiens) (UniProt P07203). In words: Primary qHTS Assay for Inhibitors of Recombinant Selenoprotein Glutathione Peroxidase 1 (GPX1) (AID 1845191). Also: nearly all actives have a fitted effect of over 65% in size. As to activity, negative = inhibition: % is scaled to controls: 0 for no effect and ±100 for the full control effect. The essentials: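 GPX1 10 nM, GR 100 nM, GSH 1 mM, NADPH 0.5 mM, CHP 0.5 mM (final). 30-min cpd preincubation, RT. Ex340/Em450 read t=0, t=15 min.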
The target of test [5] is Phospholipid hydroperoxide glutathione peroxidase GPX4 (Homo sapiens) (UniProt P36969). In words: Primary qHTS Assay for Inhibitors of Recombinant Selenoprotein Glutathione Peroxidase 4 (GPX4) (AID 1845192). Also: nearly all actives have a fitted effect of over 65% in size. As to activity change, negative = inhibition: % is scaled to controls: 0 for no effect and ±100 for the full control effect. The procedure, abridged:
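qHTS, GR-coupled: GPX4 200 nM + cpd 30 min RT → GSH 1 mM, NADPH 0.5 mM, GR 100 nM → CHP 0.5 mM start; fluor 340/450 at t0 and t15 min; no-enzyme wells as control.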

The target of test [6] is Luciferin 4-monooxygenase (Photinus pyralis) (UniProt P08659). In words: Primary firefly luciferase (FLuc) qHTS assay for identification of artifact compounds. (AID 1845220).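 Also: plate controls were DMSO vehicle for no effect and no enzyme for full effect; nearly all actives have a fitted effect of over 60% in size.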 As to conditions: outcome: dose series up to 54.1 µM unless noted. The procedure, abridged:
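Reaction readout was CCD-imaged luminescence, taken 5 min after adding 10 nM purified firefly enzyme to compound-treated wells holding 10 uM luciferin and ATP in pH 7.6 buffer.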

Test [7] is described as follows: Primary fluorescence-based thiol-reactive (MSTI) qHTS assay for identification of artifact compounds. (AID 1845221).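 Also: thiol-reactive compounds lower the probe fluorescence signal; nearly all actives have a fitted effect of over 65% in size.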 The essentials: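 In PBS pH 7.4 with 2% DMSO, each compound met 4 uM MSTI for one hour at ambient temperature, shielded from light, before fluorescence detection.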
Test [8] deals with Nanoluciferase (engineered Oplophorus gracilirostris luciferase). Put plainly: Primary Nanoluciferase (NLuc) qHTS assay for identification of artifact compounds. (AID 1845222).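 Also: NLuc secreted into diluted conditioned medium of S16 cells.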 The procedure, abridged:
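Concentration-response data were obtained by luminescence after 5 min with Nano-Glo substrate at 1:100. The enzyme was diluted S16 NLuc-expressing cell medium, preincubated with compound for 15 min at RT. Curves were fitted with a 4-parameter Hill model.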

In test [9] the test system is CRL-7250. In words: Cytotoxic Profiling of Annotated Libraries Using Quantitative High-Throughput Screening (AID 1296008). Also: nearly all actives have a fitted effect of over 60% in size. Also: potency is read from the fitted curve at half-maximal effect. As to max response: % is scaled to controls: 0 for no effect and ±100 for the full control effect. As to conditions: Five cell lines viability, CellTiter-Glo ATP luminescence, 48-72 h; max response: active compounds read low. The procedure, abridged:
(§1)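 Compounds were pin-transferred onto cells and incubated 48 or 72 hr at 37 degree Celsius, 95% humidity. CellTiter-Glo was added, plates sat 10 min at room temperature, then ATP-coupled luminescence was imaged as the viability read-out.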
(In ATP-based viability assays light output follows the ATP content of the culture.)

For test [10], the system named is HEK293. The test is described as above. Conditions: Five cell lines viability, CellTiter-Glo ATP luminescence, 48-72 h; max response: active compounds read low. The essentials: as §1
Test [11] relates to HaCat. Described as above. As to conditions: Five cell lines viability, CellTiter-Glo ATP luminescence, 48-72 h; max response: active compounds read low. The procedure, abridged: as §1
The subject of test [12] is NIH3T3. The description is as above. As to conditions: Five cell lines viability, CellTiter-Glo ATP luminescence, 48-72 h; max response: active compounds read low. The procedure, abridged:
as §1

The subject of test [13] is Es-2. Put plainly: Primary qHTS to identify gynecologic anti-cancer compounds using libraries of approved drugs and bioactive compounds (AID 1345084). Also: nearly all actives have a fitted effect of over 55% in size. Also: potency is read from the fitted curve at half-maximal effect. As to conditions: Gynecologic cancer cell panel viability, ATPlite luminescence, 48 h; series mostly up to 57.5 µM. The essentials: (§2)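 Five-concentration response, 48 h; readout is ATP-driven luciferase luminescence.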
Test [14] concerns PA-1. The test is described as above. Conditions: Gynecologic cancer cell panel viability, ATPlite luminescence, 48 h; series mostly up to 57.5 µM. The essentials:
as §2

Test [15] has as its system CASKI. Described as above. As to conditions: Gynecologic cancer cell panel viability, ATPlite luminescence, 48 h; series mostly up to 57.5 µM. The procedure, abridged: as §2
Test [16] has as its system OV90. The test is described as above. As to conditions: Gynecologic cancer cell panel viability, ATPlite luminescence, 48 h; series mostly up to 57.5 µM. The essentials:
as §2

For test [17], the system named is C33A. The test is described as above. Conditions: Gynecologic cancer cell panel viability, ATPlite luminescence, 48 h; series mostly up to 57.5 µM. The essentials:
as §2

Test [18] deals with Hek293T. The test is described as above. Conditions: Gynecologic cancer cell panel viability, ATPlite luminescence, 48 h, control line for the selectivity index; series mostly up to 57.5 µM. The procedure, abridged: as §2
For test [19], the system named is Tov-21-G. Described as above. As to conditions: Gynecologic cancer cell panel viability, ATPlite luminescence, 48 h; series mostly up to 57.5 µM. The essentials: as §2
In test [20] the test system is Tov112D. The test is described as above. As to conditions: Gynecologic cancer cell panel viability, ATPlite luminescence, 48 h; series mostly up to 57.5 µM. The procedure, abridged: as §2

Molecules are shown by their SMILES. Unmarked numbers belong to inactive results. Results filed as inconclusive are left out. Calls of active or inactive are those of the source. Calls follow the shape of the dose curve; as a rule, active = well fitted curve in the direction sought with a large enough effect; inconclusive = small, poorly fitted or top-dose-only effect, or another doubt; inactive = no such curve, though single readings can be large; an effect the other way counts as inactive or inconclusive. Where a SMILES comes first, the peptide text is derived from it. [ ]: non-standard residue; d: D form. Ala(indol-2-yl) = N[C@@H](Cc1cc2ccccc2[nH]1)C(=O)O; Aib = CC(C)(N)C(=O)O

Chain of Calcium and integrin-binding protein 1 (Homo sapiens) (Q99828 whole entry, looked up): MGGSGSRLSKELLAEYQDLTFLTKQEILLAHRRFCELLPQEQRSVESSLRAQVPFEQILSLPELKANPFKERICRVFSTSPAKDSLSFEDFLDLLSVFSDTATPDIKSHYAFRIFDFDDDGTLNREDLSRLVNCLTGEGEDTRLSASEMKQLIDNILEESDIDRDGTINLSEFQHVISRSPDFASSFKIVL
Chain of Phospholipid hydroperoxide glutathione peroxidase GPX4 (Homo sapiens) (P36969 whole entry, looked up): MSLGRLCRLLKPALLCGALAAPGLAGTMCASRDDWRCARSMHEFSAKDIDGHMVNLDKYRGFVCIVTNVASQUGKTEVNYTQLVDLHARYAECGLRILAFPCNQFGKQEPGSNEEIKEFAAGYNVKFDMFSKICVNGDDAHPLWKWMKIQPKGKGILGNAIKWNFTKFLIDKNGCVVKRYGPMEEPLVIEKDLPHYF
Chain of Glutathione peroxidase 1 (Homo sapiens) (P07203 whole entry, looked up): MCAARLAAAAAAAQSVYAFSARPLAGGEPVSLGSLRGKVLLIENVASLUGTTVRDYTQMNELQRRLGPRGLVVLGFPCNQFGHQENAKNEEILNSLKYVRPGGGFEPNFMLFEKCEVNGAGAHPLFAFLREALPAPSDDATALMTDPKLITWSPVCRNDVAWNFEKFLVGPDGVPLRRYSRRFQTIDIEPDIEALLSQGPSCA

On to `CC1=CC(=O)[C@@H](O)[C@]2(C)C3[C@@H](O)[C@@H]4OC(=O)[C@@H]([C@H]4C)[C@]3(C)C(=O)C[C@@H]12` (stereo partly drawn), for which the Potency result in test [1], in test [2], in test [4], in test [5], in test [7] and in test [8] was “inactive” each time. Moreover, the Potency in test [3] was 2260 nM (active); in [9] it was 3210 nM (active); in test [10], 2860 nM (active); in [11], 11400 nM (active); in [12] it was 3600 nM (active); in test [13] it was 8910 nM (active). In addition, the Potency in test [14] is 2820 nM (active). In addition, the molecule was classed as inactive in test [6].
Regarding `C[C@]12CC[C@H](O)C[C@H]1CC[C@@H]1[C@@H]2[C@H](O)C(=O)[C@]2(C)[C@@H](c3ccc(=O)oc3)CC[C@]12O`, the Potency entry in test [1], in [4], in [5], in test [7] and in [8] was “inactive” each time. The Potency in test [3] is 20.5 nM (active); in [9] it was 41.1 nM (active); in test [10] it was 32.6 nM (active); in test [11] it was 130 nM (active); in [15], 398 nM (active); in test [13] it was 89.1 nM (active). Also, the Potency in test [16] is 282 nM (active); in [14], 79.4 nM (active). The call in test [6] was inactive. In test [12], the max response is -1.67%.
In the case of `CC(C)(NC(=O)[C@@H](N)Cc1ccc(O)cc1)C(=O)N[C@@H](Cc1cc2ccccc2[nH]1)C(=O)N[C@@H](Cc1ccccc1)C(=O)O` (H-Y[Aib][Ala(indol-2-yl)]F-OH), the activity change, negative = inhibition was -10.9% [at 10.7 µM] in test [1], -0.548% [at 9.73 µM] in test [5] and 1.26% [at 11.6 µM] in [6]. Moreover, the Potency entry in test [2] was “inactive”. Besides, the activity change, negative = viability loss in [3] is -7% [at 9.23 µM]. Besides, the activity, negative = inhibition in test [4] is 0.29% [at 9.52 µM]; in test [8], 2.82% [at 11.6 µM]. Also, in test [7], the activity change, negative = thiol reactive was 54.2% [at 11.5 µM]. For the same molecule, the max response in test [9] is -5.29%; in test [10], -3.45%; in test [11] it was -4.8%. Also, the activity change, negative = cytotoxicity in test [17] is 17.2% [at 11.6 µM]; in test [15] it was 4.29% [at 11.6 µM]; in [13], 0.783% [at 11.6 µM]; in test [18], -0.36% [at 11.6 µM]; in [16], 2.67% [at 11.6 µM]; in test [14] it was 2.34% [at 11.6 µM]. In addition, the results for the activity change, negative = cytotoxicity in test [19] and in test [20] were 16.4% [at 11.6 µM] and -10.9% [at 11.6 µM], respectively.
In the case of `CC(=O)OC[C@]12C[C@H](OC(=O)CC(C)C)C(C)=C[C@H]1O[C@@H]1[C@H](O)[C@@H](O)[C@@]2(C)[C@]12CO2`, the Potency result in test [1], in test [2], in test [4], in test [5], in test [7] and in test [8] was “inactive” throughout. The Potency in test [3] was 25.2 nM (active); in test [9] it was 142 nM (active); in test [10], 25.2 nM (active); in test [11], 252 nM (active); in test [12] it was 100 nM (active); in test [15] it was 224 nM (active). In addition, the Potency is 178 nM (active) in test [13], 79.4 nM (active) in test [18], 355 nM (active) in [19] and 316 nM (active) in test [20]. Further, the outcome in test [6] was inactive.
Regarding `C[N@@+]1(CC2CC2)CC[C@]23c4c5ccc(O)c4O[C@H]2C(=O)CC[C@@]3(O)[C@H]1C5`, the Potency entry in test [1], in test [2], in test [3], in test [5], in [7] and in [8] was “inactive” throughout. Besides, the Potency result in test [17], in test [15], in test [13], in test [18], in test [16] and in test [14] was “inactive” each time. For the same molecule, the Potency result in test [19] and in test [20] was “inactive” each time. For the same molecule, the max response is 2.78% in test [9], 0.678% in [10], -19.5% in test [11] and 2.77% in test [12].
